The results in this text go back to PubChem BioAssay AID651629 (Sanford-Burnham Center for Chemical Genomics, 2012).

Each structure is given as a SMILES string. The list shows a part of the results. A number with no mark means an inactive call. Active and inactive are the calls of the source.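 How the source made its calls: active means mean inhibition across replicates of 40% or more; inactive means mean inhibition below 40%.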

This test can be described thus: triacylglycerol accumulation inhibitors, retest, confirmation, cell-based, single concentration, Nile Red fluorescence, H9c2 (AID 651629).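 Further: plate controls were DMSO only wells for no effect and Triacsin C treated wells for full effect.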 As to conditions: H9c2 lipid accumulation, at 12.5 µM, stronger effect = higher value, cells loaded with 200 µM oleic acid.
Regarding `COc1ccc2sc(-c3ccc(S(C)(=O)=O)cc3)c(C#Cc3cncn3C)c2c1`, the inhibition is 74.2% (active).
With `COc1ccc(/C=C2/CCCc3ccccc3C2=O)cc1` the figure was 54.5% (active); with `COc1cc(/C=C2\Oc3ccc(C#Cc4ccc(O)cc4)cc3C2=O)cc(OC)c1`, 103% (active); with `COc1ccc(CC(=O)Nc2ccc(-c3nnc(-c4ccc(C)cc4)o3)cc2)cc1`, 57.6% (active).
Consider `O=C(Nc1cc2c3c(c1)C1CCCC1CN3CC1CCCC21)c1ccc([N+](=O)[O-])cc1` (stereo unspecified), for which the inhibition was 56.6% (active).
With `Cc1ccccc1OCC(=O)Nc1ccc(N2CCN(C(=O)C(C)C)CC2)c(Cl)c1` the figure was 7.1%.
Then `O=C(Cc1cccc2ccccc12)Nc1ccc2oc(-c3ccccc3)nc2c1`, with 25.7%; and `COc1ccccc1C1C2=C(COC2=O)Nc2cc3c(cc21)OCO3` (stereo unspecified), with 61.4% (active); and `Cc1cc(NC(=O)CSc2nc(C(C)C)nc3sc4c(c23)CCC(C)C4)no1` (stereo unspecified), with 51.7% (active).
As for `O=C(Nc1nc(-c2ccncc2)cs1)C1COc2ccccc2O1` (stereo unspecified), the inhibition is 31.4%.
With `C=CCC[C@@H](Cc1ccc(F)cc1)C(=O)OC[C@H](Cc1c[nH]c2ccccc12)NC(=O)[C@@H](CC=C)CC(=O)N(CCO)Cc1ccccc1` the figure was 80% (active).
Then `CCOC(=O)N1CCN(C(=O)c2ccccc2N(Cc2ccccc2)S(=O)(=O)c2ccc(OC)cc2)CC1`, with 64.1% (active); and `O=C1c2ccccc2C(=O)c2c1cccc2N1CCN(C/C=C/c2ccccc2)CC1`, with 64% (active).
In the case of `COc1ccc(S(=O)(=O)N2CCc3ccccc32)cc1C(=O)Nc1cc(S(C)(=O)=O)ccc1Cl`, the inhibition was 16.4%.
Then `Cc1onc(NC(=O)c2ccc([N+](=O)[O-])o2)c1Br`, with 46% (active); and `COc1ccc2sc(-c3ccc(N(C)C)cc3)c(C#CCO)c2c1`, with 85.7% (active).
As to `O=C(Nc1ccccc1)Oc1cccc2cccnc12`, the inhibition is -3.58%.
As to `COc1cc(NC(=O)c2cncc(-c3ccc(C#N)cc3)c2)cc(C(=O)Nc2cccc(C(F)(F)F)c2)c1`, the inhibition was 39.1%.
With `O=C(CSc1nc2ccc(Nc3nc(N4CCOCC4)nc(N4CCOCC4)n3)cc2s1)NCc1ccco1`, the inhibition was 65.5% (active).
With `COC(=O)Nc1nc2ccc(Sc3ccccc3)cc2[nH]1` the figure was 66.1% (active); with `Cc1cc(N/N=C\c2ccc(Br)cc2)nc(-n2nc(C)cc2C)n1`, 58.6% (active).
Then `Cc1ccccc1NC(=O)CSc1nc2ccc(Nc3nc(N4CCOCC4)nc(N4CCOCC4)n3)cc2s1`, with 77.3% (active).
On to `COc1ccc(Nc2cc(=O)oc3ccccc23)cc1`, for which the inhibition is 50.6% (active).
Then `CN(C)C(=O)c1cccc(-c2cnc3c(NC=O)cc(-c4ccc(C(=O)N5CCOCC5)cc4)cn23)c1`, with 58% (active); and `Cc1ccc(Sc2cc(N3CCOCC3)nc(-c3ccccc3)n2)cc1`, with 62.5% (active).
Turning to `CCN(CC)CCC(c1ccc2c(c1)OCO2)c1c(OC)cc(OC)c2c(-c3ccccc3)cc(=O)oc12` (stereo unspecified), the inhibition was 47.8% (active).
